43 sequences from article PMC10726135, “HNF4α isoforms regulate the circadian balance between carbohydrate and lipid metabolism in the liver” can be followed below.

The full ranking holds about 18,000 sequences; the median of “log2 normalized intensity” is about 0.36, and the highest 2% start at about 7.3. This excerpt belongs to a sample that is enriched for the highest values.

The test concerns the target T1, HNF4alpha8 (COS-7 nuclear extract) (Homo sapiens, UniProt P41235-5 1-452).
T1 sequence: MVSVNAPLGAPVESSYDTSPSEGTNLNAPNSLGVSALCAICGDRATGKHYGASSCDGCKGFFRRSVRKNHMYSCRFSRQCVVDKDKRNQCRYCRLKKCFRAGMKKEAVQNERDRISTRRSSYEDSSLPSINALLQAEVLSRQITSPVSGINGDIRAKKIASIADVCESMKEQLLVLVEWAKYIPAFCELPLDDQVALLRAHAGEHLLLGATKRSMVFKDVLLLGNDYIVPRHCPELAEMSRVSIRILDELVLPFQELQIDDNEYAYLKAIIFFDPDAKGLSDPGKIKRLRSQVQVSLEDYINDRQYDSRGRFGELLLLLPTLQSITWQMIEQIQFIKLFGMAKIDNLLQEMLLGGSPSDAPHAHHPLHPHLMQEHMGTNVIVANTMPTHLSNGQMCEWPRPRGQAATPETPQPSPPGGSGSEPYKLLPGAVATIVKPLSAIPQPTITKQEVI
The test is described as follows: protein-binding microarray; COS-7 nuclear extract on double-stranded Agilent 4x180k PBM; binding buffer, salt, pH and temperature not given in the material; high values mean tight binding. The following applies: chain copies: 2; label: 3' end of strand 1 on the slide; dsDNA, one strand shown. Put shortly: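 Double-stranded oligonucleotides of ~60 nt, representing ~44,000 test sequences in quadruplicate, made up a custom Agilent SurePrint G3 4x180k array. Nuclear extracts from COS-7 cells transiently transfected by CaPO4 with a human HNF4α isoform expression vector were applied, and bound HNF4α was imaged at 2-µm resolution on an Agilent G2565CA scanner. Binding signal refers to the background-corrected, normalized gProcessedSignal output of Agilent software.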
With “TTTGTCAAATGCTTCCAAGAATTTAAGAGAGCCTAGGGAGATTAGAGTATCGGTCGA”, the binding signal was determined as -0.862 log2 normalized intensity. With “CCCCACTGTAGTAAGGGAGTGTGGGGTGGTGCCTAGGGAGATTAGAGTATCGGTCGA” the figure was -0.92 log2 normalized intensity; with “GCAAGCTTGACCTTTGATCCAGGCTCAGTGGCCTAGGGAGATTAGAGTATCGGTCGA”, 8.22 log2 normalized intensity; with “TGTTCTTTACTTCCTTTTGTTCCTGCTCTAGCCTAGGGAGATTAGAGTATCGGTCGA”, 1.67 log2 normalized intensity.

For the sequence “GATGCTAGGTTTGTGAGTCCAAAGGTCAGCGCCTAGGGAGATTAGAGTATCGGTCGA”, the binding signal turned out to be 9.81 log2 normalized intensity. The value for “GGACTGTGACCCCACCTCTCAGACAGAGCTGCCTAGGGAGATTAGAGTATCGGTCGA” was 3.8 log2 normalized intensity. With “GGCTTGATCCCTGAACTTTGCTCCCACCCTGCCTAGGGAGATTAGAGTATCGGTCGA”, the binding signal is 6.25 log2 normalized intensity. With “TGTATACTTATGTAGAAAGATATCTCTGTGGCCTAGGGAGATTAGAGTATCGGTCGA” the figure was 1.3 log2 normalized intensity; with “GGTCAAAGGTCAGTTTCTTTAAGACAAGTGGCCTAGGGAGATTAGAGTATCGGTCGA”, 5.86 log2 normalized intensity. With “TAGAAGCAGTGGGACAAAGGTCACAGGAAAGCCTAGGGAGATTAGAGTATCGGTCGA”, the binding signal was 5.05 log2 normalized intensity.

For “AACCTTTGCCCCAGCTGTCACCCAGCCAGAGCCTAGGGAGATTAGAGTATCGGTCGA”, the binding signal amounted to 4.16 log2 normalized intensity. The value for “TCCTTCTTGCTTAGGATAGGGTCAGTCTTTGCCTAGGGAGATTAGAGTATCGGTCGA” was 2.48 log2 normalized intensity; that for “CTCCTGGACTTTGGTCTCATGGGCCTAAACGCCTAGGGAGATTAGAGTATCGGTCGA” was 5.27 log2 normalized intensity; that for “TCTAAGGCAAAACACCCCTTTCACTTCTTCGCCTAGGGAGATTAGAGTATCGGTCGA” was 0.915 log2 normalized intensity. The value for “CTCCAGGGCACTGCCCTTTGGAACCTGCCCGCCTAGGGAGATTAGAGTATCGGTCGA” was 6.57 log2 normalized intensity; that for “TCATTGATGAGTGACCTTTGACCTCAGAGAGCCTAGGGAGATTAGAGTATCGGTCGA” was 10.5 log2 normalized intensity; that for “ATAGCAAACACGATTGGATGGAAGGTCCTTGCCTAGGGAGATTAGAGTATCGGTCGA” was 0.748 log2 normalized intensity. The value for “GAACAGTCCTACAAATGATCAAAGGTTGGTGCCTAGGGAGATTAGAGTATCGGTCGA” was 3.74 log2 normalized intensity; that for “TGAAGCGACCCCTCGAGGCAACCTTTGACCGCCTAGGGAGATTAGAGTATCGGTCGA” was 9.25 log2 normalized intensity; that for “TGCTCATAGCTACGGGTGACCTTGAGCACTGCCTAGGGAGATTAGAGTATCGGTCGA” was 3.93 log2 normalized intensity.

With “TATTTGGATAATGTGCCCTTTGTACCTGGGGCCTAGGGAGATTAGAGTATCGGTCGA”, the binding signal stood at 7.72 log2 normalized intensity. With “AAGGACAAAGGTCATGTTTTCAAACAATGAGCCTAGGGAGATTAGAGTATCGGTCGA” the figure was 5.49 log2 normalized intensity; with “CATCTGAACTCTTCATGGACTCCTCTTATCGCCTAGGGAGATTAGAGTATCGGTCGA”, 2.06 log2 normalized intensity.

Consider “ACCCATGTTTGCCCTTGATAAGAGCTGCTCGCCTAGGGAGATTAGAGTATCGGTCGA”, for which the binding signal amounted to 0.685 log2 normalized intensity. With “AGTCCTGACCTTGGACTCTGCCCTTGGCCTGCCTAGGGAGATTAGAGTATCGGTCGA” the figure was 6.67 log2 normalized intensity. Take “GGTTGCCCAGGGAGAGCTGGACTTTCATCTGCCTAGGGAGATTAGAGTATCGGTCGA”: the binding signal was 5.54 log2 normalized intensity. With “AAGCTTCACAAAGGGCTGAGGTTAAAGTCCGCCTAGGGAGATTAGAGTATCGGTCGA” the figure was 7.44 log2 normalized intensity.

For “CTGTTTCTTTGTGTGTCAACAGAGTGCTTAGCCTAGGGAGATTAGAGTATCGGTCGA”, the binding signal stood at 1.48 log2 normalized intensity. With “CCTGACCCCCAGTGGAATGTGCCCTTTGACGCCTAGGGAGATTAGAGTATCGGTCGA” the figure was 5.75 log2 normalized intensity; with “TCTTTAGGCCAAACAAAAATATGGACTTTGGCCTAGGGAGATTAGAGTATCGGTCGA”, 6.57 log2 normalized intensity. The value for “GGCATGGGAAGCAGTGAGGGTGGGTTCAAAGCCTAGGGAGATTAGAGTATCGGTCGA” was 1.64 log2 normalized intensity. The value for “ATGTGCCCTTTGGACAGAAATATCAGCAAGGCCTAGGGAGATTAGAGTATCGGTCGA” was 3.43 log2 normalized intensity. As for “GCAAACCTACCTGAACTTTGCCCCAGAGGAGCCTAGGGAGATTAGAGTATCGGTCGA”, the binding signal was found to be 6.74 log2 normalized intensity.

As to “CAATCAGCCTTAGGTATGCCCCATGGTAAGGCCTAGGGAGATTAGAGTATCGGTCGA”, the binding signal came to 1.49 log2 normalized intensity. With “GCCTGCCCCTCTGACCTCTCCTCCTACCTTGCCTAGGGAGATTAGAGTATCGGTCGA” the figure was 3.39 log2 normalized intensity; with “TCCCTGAAGGCCAGGCAGCACAATTTGTGTGCCTAGGGAGATTAGAGTATCGGTCGA”, -0.959 log2 normalized intensity; with “AAAGCCATCAGCACTGGTTCAAAGTGTAGCGCCTAGGGAGATTAGAGTATCGGTCGA”, 1.25 log2 normalized intensity. The value for “CCGCAGCGCTGGTGGCTGCAAGGTTTGTGTGCCTAGGGAGATTAGAGTATCGGTCGA” was 0.472 log2 normalized intensity; that for “TGCATGCAAAAAGGCTGACCTTTGACTCTCGCCTAGGGAGATTAGAGTATCGGTCGA” was 8.15 log2 normalized intensity. The value for “ATGCCAGATGACCTTTGCCCTTGACTTTTTGCCTAGGGAGATTAGAGTATCGGTCGA” was 9.28 log2 normalized intensity; that for “CCTGAAGGGTGTTGTGGAATGTGCTTGGACGCCTAGGGAGATTAGAGTATCGGTCGA” was 2.16 log2 normalized intensity.

Turning to “CTGTGCTTTGTTTACTTAACCTTTGATCATGCCTAGGGAGATTAGAGTATCGGTCGA”, the binding signal stood at 7.84 log2 normalized intensity. With “TCTACACTGCTTACCCTGCAGTGTGACCTTGCCTAGGGAGATTAGAGTATCGGTCGA” the figure was 4.68 log2 normalized intensity.
